# A selection: hits, their analogues and other compounds. The true share with any hit is near 2.3%.
# M1 PAM – human M1 muscarinic receptor positive allosteric modulators, primary screen, CHO-K1 cells, Fluo-8 calcium fluorescence, 1536-well; activation, % at 3 µM; AID 588819, 2011; Muscarinic acetylcholine receptor M1 (Homo sapiens), P11229; 360,000 compounds, 0.088% hits; CHO-K1 hM1, ACh EC20; 0% = ACh EC20, 100% = maximal ACh; in the data active = activation above about 19%, passing the limit was not always enough
# Target sequence (P11229 whole entry, looked up): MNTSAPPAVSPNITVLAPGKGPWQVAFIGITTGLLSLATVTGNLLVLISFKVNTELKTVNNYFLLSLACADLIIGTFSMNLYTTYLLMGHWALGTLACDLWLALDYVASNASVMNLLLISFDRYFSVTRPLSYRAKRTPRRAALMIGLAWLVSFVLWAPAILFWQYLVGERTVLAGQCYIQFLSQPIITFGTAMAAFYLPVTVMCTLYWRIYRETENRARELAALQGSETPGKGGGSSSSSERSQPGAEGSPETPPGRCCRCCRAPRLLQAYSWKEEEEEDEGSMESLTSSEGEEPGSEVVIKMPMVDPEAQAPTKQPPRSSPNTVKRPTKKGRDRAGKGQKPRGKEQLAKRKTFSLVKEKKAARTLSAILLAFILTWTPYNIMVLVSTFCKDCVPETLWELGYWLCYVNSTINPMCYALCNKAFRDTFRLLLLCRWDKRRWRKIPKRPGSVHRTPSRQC
# M1 PAM parental – nonselective calcium activators in parental CHO-K1 cells, primary screen, counter-screen for M1 PAM project, cell-based, Fluo-8 calcium fluorescence, full deck, 1536-well. 360,000 compounds, 0.02% hits. ATP EC20; 0% at ATP EC20, 100% at ATP max. activation, % at 3 µM;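 active = activation above the run cutoff, the mean activation of all test compounds plus 3 SD, cut at about 40% in these data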;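 also: peak over basal fluorescence ratio in a 140 s read after ATP addition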
# CHO-K1 Ca antag – counter-screen for M1 antagonists: effect in parental CHO-K1 cells. ATP-induced calcium, Fluo-8 fluorescence. inhibition, % at 3 µM. 360,000 compounds, 0.6% hits. AID 602250;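 active = inhibition above a per-plate cutoff, the plate's mean sample inhibition plus 3 SD, cut at about 24% in these data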;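 also: 0% = DMSO plus EC80 ATP and 100% = DMSO alone without ATP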
# M1 antag – human M1 muscarinic receptor antagonists, primary screen, CHO-K1 cells, Fluo-8 calcium fluorescence, 1536-well | Muscarinic acetylcholine receptor M1 (Homo sapiens), P11229 | CHO-K1 hM1, ACh EC80 antagonist | inhibition, % at 3 µM | 360,000 compounds, 1.3% hits | AID 588852, 2011;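 active = percent inhibition above its own plate's cutoff, namely the mean of that plate's compound wells plus 3 SD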;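 also: peak over basal fluorescence ratio during 140 s after agonist addition; 0% = ACh EC80 plus DMSO and 100% = DMSO alone without agonist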
# CHO-K1 Ca ag – counter-screen for M1 agonists: effect in parental CHO-K1 cells; Fluo-8 calcium fluorescence; scaled to maximal ATP response, vehicle zero; 360,000 compounds, 0.48% hits; activation, % at 3 µM; AID 602248, 2012; in the data active = activation above about 15%;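 also: untransfected CHO-K1 host cells lacking M1 receptor as counterscreen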
# CHRM1 agonist – human M1 muscarinic receptor agonists, primary screen, Fluo-8 calcium fluorescence, CHO-K1 cells, HTS | CHO-K1 hM1, agonist mode; 0% DMSO, 100% acetylcholine EC100 | activation, % at 3 µM | 360,000 compounds, 0.33% hits;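 active = activation above the run's mean compound activation plus 3 SD, cut at about 16% in these data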;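 also: peak over basal fluorescence ratio within a 140 s kinetic read after compound addition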
# Numbers without * were called inactive.
SMILES,M1 PAM,M1 PAM parental,CHO-K1 Ca antag,M1 antag,CHO-K1 Ca ag,CHRM1 agonist
COc1ccc(C[C@@H]2CN3C(=NC[C@@H]3Cc3ccc(O)cc3)N2C[C@H](C)NC(=O)CCC2CCCCC2)cc1,-37,8,-6,48*,0,-14
CCOC(=O)Cc1ccc(Nc2nc(NCc3ccccc3)nc3ccsc23)cc1,-15,2,10,26,11,-2
COC(=O)N1CCCCC1c1cc(C(=O)Nc2ccccc2Cl)no1 (stereo not given),28*,10,-10,-23,1,2
O=C(NC(=S)Nc1ccc(Cl)cn1)C(c1ccccc1)c1ccccc1,-3,0,-14,0,0,-5
CC1(C)Cc2c(sc3nc[nH]c(=O)c23)CO1,-9,-19,26*,7,0,-3
N#Cc1ccc(OCC(O)CN2CCN(C(c3ccccc3)c3ccccc3)CC2)cc1 (stereo not given),-34,19,-10,88*,2,-12
CCCCCCNCC(=O)N1CCC(Cc2ccccc2)CC1,-26,-21,3,31*,3,-11
CCN1CCN(c2ccc(S(=O)(=O)N3CCOCC3)cc2NC(=O)c2ccc(Cl)cc2Cl)CC1,6,26,5,-7,3,-6
CCOc1cc(CNCCSc2nnnn2C)cc(Br)c1OCc1ccccc1,-7,-7,17,29*,1,-1
Fc1ccc(OCCCCCn2ccnc2)cc1,-4,8,4,-8,3,36*
CCOC(=O)C1C(=O)CC(C)(O)C(C(=O)OCC)C1c1ccc(N(CC)CC)cc1 (stereo not given),9,9,-1,-29,1,-4
COCCN1C(=O)c2ccccc2C1c1nc2ccccc2[nH]1 (stereo not given),0,9,-11,-15,0,-5
CCN1C(c2ccc(F)cc2)=CS/C1=C(/C#N)c1nnc2n1-c1ccccc1SC2,-14,4,-8,4,7,-2
COCCCNC(=O)C(=O)Nc1ccc2c(c1)N(S(=O)(=O)c1cccs1)CCC2,2,-4,-3,-4,2,-2
Cc1cc(C)c(OCC(=O)NCC(C)(C)N2CCOCC2)c(C)c1,-2,-1,-1,4,1,-7
Oc1ccc(Cl)cc1CNCc1ccc(F)cc1,6,11,-14,-5,10,18*
Cc1ccc(C(=O)NC(=S)NNC(=O)c2ccccc2O)cc1,-5,3,-11,8,0,-1
Cc1cc(Cn2nc(-c3ccccc3)cc2C(=O)NCc2cccc(Br)c2)on1,-3,18,-16,2,5,-5
CC1(C(=O)NS(=O)(=O)c2cccc(Cl)c2)CCN1C(=O)Cc1cc(F)ccc1F (stereo not given),-2,7,-15,3,0,-3
CS(=O)(=O)Cc1ccc(C(=O)NCC2(N3CCCCC3)CCCCC2)cc1,9,22,-9,-15,0,-11
COc1cc(OC)cc(C(=O)NC(C(=O)NCc2ccccn2)C(C)C)c1 (stereo not given),-29,-14,11,78*,0,-9
NC(=O)C1=C(c2ccccc2)c2ccccc2C1=O,3,-18,28*,6,2,9
CN1CCN(C(=O)CN(C2CCCCC2)S(=O)(=O)c2ccc(Br)cc2)CC1,-2,18,-9,2,5,18*
CCN1C(=O)[C@@H]2[C@H](C1=O)[C@@H]1C(=O)Nc3ccccc3C(=O)N1[C@@H]2c1ccc(OC)cc1,7,20,-4,-3,0,-4
CCc1nc(SCC(=O)Nc2nnc(CC)s2)c2c(C)c(C)sc2n1,8,-11,13,-23,1,0

# Source: PubChem (The Scripps Research Institute Molecular Screening Center)
